Assay results as given in the supplement of paper PMC10849652.
Of roughly 8,800 targets only a part is listed; those with a hit were picked by preference. About 0.5% of all pairs of compound and target were hits. Unmarked numbers belong to inactive results.

What was measured:
Assay in all cases: log2 fold change, soluble protein after heating vs DMSO (PISA); higher = thermal stabilisation; K562 lysate, 10 uM; active = over 0.2 and 3.5 SD of the protein, either way, in both replicates (recomputed)
vemurafenib = compound: CCCS(=O)(=O)Nc1ccc(F)c(C(=O)c2c[nH]c3ncc(-c4ccc(Cl)cc4)cc23)c1F [vemurafenib]
Procedure, shortened: (§1)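 Log-two fold change in thermal stability relative to solvent controls is reported from duplicates. For each sample, crude K562 extract from dounce-homogenised pellets in PBS pH 7.4 with 1 mM MgCl2, at 1 mg/mL protein, was treated with 10 μM compound for 30 min. Aliquots heated for 3 min across 48°C-58°C were pooled, brought to 0.5% NP-40 at 4°C and cleared at 21,000xg for 90 min. The supernatant was quantified by TMTpro 16plex LC-MS/MS with channel sums equalised.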

[1] = compound: CCCS(=O)(=O)Nc1ccc(F)c(C(=O)c2c[nH]c3ncc(Cl)cc23)c1F
Procedure, shortened: as §1

barasertib = compound: CCN(CCCOc1ccc2c(Nc3cc(CC(=O)Nc4cccc(F)c4)[nH]n3)ncnc2c1)CCOP(=O)(O)O [barasertib]
Procedure, shortened: as §1

[2] = compound: CC[C@@H]1C(=O)N(C)c2cnc(Nc3ccc(C(=O)NC4CCN(C)CC4)cc3OC)nc2N1C1CCCC1
Procedure, shortened: as §1

volasertib = compound: CC[C@@H]1C(=O)N(C)c2cnc(Nc3ccc(C(=O)N[C@H]4CC[C@H](N5CCN(CC6CC6)CC5)CC4)cc3OC)nc2N1C(C)C [volasertib]
Procedure, shortened: as §1

[3] = compound: CCn1c(C(=O)N(C2CC2)C2CC2)cc2c3c(ncn3C)c(Nc3cc(C)n(C)n3)nc21
Procedure, shortened: as §1

[4] = compound: CCn1cc(-c2ccnc3[nH]c(-c4cccc(CN(C)C)c4)cc23)c(-c2ccc(NC(=O)N(C)C)cc2)n1
Procedure, shortened: as §1

[5] = compound: CN1CCC(CNc2ccc3ncc(-c4cccc(OC(F)(F)F)c4)n3n2)CC1
Procedure, shortened: as §1

saracatinib = compound: CN1CCN(CCOc2cc(OC3CCOCC3)c3c(Nc4c(Cl)ccc5c4OCO5)ncnc3c2)CC1 [saracatinib]
Procedure, shortened: as §1

sotrastaurin = compound: CN1CCN(c2nc(C3=C(c4c[nH]c5ccccc45)C(=O)NC3=O)c3ccccc3n2)CC1 [sotrastaurin]
Procedure, shortened: as §1

Chain of UniProt Q8TBZ6 (Q8TBZ6 whole entry, looked up): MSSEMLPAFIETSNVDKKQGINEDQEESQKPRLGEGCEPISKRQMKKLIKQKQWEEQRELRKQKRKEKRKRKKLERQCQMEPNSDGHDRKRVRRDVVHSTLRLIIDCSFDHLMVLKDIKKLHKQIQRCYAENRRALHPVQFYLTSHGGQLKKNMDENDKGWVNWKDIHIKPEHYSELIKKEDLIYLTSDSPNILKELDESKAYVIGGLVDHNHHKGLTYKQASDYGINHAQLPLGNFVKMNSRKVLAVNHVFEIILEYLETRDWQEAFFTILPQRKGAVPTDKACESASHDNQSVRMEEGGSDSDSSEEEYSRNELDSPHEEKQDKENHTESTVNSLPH
Chain of UniProt Q5JUR7 (Q5JUR7 whole entry, looked up): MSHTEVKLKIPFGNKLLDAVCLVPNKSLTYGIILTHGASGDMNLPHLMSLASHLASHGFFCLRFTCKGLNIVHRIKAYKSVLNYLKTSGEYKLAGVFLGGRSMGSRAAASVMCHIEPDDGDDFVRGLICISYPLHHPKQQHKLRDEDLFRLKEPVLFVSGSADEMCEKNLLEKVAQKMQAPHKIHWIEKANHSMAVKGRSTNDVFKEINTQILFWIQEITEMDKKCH
Chain of UniProt O75865 (O75865 whole entry, looked up): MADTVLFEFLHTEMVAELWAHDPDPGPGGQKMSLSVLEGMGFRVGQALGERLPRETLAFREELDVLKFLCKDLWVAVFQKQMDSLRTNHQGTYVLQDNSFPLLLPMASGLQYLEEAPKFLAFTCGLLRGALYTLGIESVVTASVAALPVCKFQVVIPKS
Chain of UniProt Q13595 (Q13595 whole entry, looked up): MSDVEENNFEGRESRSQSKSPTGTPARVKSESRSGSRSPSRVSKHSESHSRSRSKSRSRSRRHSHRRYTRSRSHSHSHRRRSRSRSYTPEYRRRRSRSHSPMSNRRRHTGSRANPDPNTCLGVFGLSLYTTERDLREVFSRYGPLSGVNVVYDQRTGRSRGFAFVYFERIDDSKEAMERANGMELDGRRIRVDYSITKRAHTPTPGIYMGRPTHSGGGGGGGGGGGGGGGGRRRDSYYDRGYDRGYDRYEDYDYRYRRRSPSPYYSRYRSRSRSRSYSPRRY
Chain of UniProt Q9H4B7 (Q9H4B7 whole entry, looked up): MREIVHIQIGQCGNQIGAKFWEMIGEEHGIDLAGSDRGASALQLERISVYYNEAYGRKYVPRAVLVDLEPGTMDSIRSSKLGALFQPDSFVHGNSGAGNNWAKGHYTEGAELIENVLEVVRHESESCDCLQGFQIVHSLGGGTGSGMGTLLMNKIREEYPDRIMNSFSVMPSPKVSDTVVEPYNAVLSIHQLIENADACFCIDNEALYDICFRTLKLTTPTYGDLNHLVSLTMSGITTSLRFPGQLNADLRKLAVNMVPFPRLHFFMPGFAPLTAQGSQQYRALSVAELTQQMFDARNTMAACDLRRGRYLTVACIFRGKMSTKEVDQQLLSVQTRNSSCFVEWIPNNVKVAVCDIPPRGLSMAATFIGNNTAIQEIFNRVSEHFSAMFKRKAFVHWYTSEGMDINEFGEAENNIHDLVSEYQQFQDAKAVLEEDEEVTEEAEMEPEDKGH
Chain of UniProt Q96S44 (Q96S44 whole entry, looked up): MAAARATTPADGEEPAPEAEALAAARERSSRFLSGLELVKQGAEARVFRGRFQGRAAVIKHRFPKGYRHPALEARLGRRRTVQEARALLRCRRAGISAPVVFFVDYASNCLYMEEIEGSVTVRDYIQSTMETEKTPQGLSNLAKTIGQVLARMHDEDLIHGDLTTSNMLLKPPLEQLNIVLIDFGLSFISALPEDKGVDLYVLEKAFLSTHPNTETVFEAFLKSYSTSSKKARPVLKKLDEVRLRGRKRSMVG
Chain of UniProt P62256 (P62256 whole entry, looked up): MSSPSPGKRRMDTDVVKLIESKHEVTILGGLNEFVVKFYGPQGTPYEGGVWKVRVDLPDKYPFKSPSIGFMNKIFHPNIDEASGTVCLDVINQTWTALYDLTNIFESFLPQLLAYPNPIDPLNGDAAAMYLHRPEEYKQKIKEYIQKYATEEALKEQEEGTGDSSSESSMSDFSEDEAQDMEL
Chain of UniProt O95857 (O95857 whole entry, looked up): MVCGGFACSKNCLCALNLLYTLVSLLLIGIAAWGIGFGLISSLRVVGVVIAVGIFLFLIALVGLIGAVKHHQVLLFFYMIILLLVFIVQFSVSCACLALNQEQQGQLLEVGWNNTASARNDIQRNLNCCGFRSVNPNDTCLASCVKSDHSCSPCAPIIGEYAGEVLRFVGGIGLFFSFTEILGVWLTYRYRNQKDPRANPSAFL
Chain of UniProt O43399 (O43399 whole entry, looked up): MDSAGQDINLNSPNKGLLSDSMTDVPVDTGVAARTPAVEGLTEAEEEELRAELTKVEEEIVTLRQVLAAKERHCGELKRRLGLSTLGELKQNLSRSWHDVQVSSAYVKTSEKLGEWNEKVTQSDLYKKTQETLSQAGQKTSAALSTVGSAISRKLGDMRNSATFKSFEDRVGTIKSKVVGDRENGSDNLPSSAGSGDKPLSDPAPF
Chain of UniProt Q9Y4P3 (Q9Y4P3 whole entry, looked up): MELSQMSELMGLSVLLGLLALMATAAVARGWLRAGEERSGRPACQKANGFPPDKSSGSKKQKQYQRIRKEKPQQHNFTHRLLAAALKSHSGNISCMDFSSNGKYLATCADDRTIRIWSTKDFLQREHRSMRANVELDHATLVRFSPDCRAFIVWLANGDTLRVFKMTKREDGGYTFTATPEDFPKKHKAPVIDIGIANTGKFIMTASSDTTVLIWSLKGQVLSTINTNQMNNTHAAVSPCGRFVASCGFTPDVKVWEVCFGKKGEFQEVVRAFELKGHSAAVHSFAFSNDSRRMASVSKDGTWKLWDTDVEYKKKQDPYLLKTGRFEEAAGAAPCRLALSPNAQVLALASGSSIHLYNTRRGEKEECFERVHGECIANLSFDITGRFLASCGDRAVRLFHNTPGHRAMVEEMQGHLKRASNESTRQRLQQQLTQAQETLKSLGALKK
Chain of UniProt O14933 (O14933 whole entry, looked up): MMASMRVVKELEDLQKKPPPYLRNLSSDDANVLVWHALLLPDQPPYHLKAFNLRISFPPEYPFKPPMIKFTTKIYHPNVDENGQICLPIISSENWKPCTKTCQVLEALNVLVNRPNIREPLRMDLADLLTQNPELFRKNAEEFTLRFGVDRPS
Chain of UniProt Q5R3I4 (Q5R3I4 whole entry, looked up): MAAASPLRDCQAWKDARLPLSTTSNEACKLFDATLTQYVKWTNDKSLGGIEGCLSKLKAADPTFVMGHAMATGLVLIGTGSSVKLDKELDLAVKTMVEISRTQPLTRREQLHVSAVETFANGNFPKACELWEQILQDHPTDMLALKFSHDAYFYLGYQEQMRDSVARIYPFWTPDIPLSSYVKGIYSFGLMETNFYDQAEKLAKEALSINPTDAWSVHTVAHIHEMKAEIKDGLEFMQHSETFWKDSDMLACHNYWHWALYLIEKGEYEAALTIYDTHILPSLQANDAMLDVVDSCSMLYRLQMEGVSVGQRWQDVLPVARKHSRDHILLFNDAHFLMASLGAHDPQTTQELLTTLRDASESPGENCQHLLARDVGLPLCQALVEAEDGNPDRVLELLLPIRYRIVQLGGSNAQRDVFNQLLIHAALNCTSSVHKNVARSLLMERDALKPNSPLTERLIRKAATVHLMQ
Chain of UniProt Q8IZ69 (Q8IZ69 whole entry, looked up): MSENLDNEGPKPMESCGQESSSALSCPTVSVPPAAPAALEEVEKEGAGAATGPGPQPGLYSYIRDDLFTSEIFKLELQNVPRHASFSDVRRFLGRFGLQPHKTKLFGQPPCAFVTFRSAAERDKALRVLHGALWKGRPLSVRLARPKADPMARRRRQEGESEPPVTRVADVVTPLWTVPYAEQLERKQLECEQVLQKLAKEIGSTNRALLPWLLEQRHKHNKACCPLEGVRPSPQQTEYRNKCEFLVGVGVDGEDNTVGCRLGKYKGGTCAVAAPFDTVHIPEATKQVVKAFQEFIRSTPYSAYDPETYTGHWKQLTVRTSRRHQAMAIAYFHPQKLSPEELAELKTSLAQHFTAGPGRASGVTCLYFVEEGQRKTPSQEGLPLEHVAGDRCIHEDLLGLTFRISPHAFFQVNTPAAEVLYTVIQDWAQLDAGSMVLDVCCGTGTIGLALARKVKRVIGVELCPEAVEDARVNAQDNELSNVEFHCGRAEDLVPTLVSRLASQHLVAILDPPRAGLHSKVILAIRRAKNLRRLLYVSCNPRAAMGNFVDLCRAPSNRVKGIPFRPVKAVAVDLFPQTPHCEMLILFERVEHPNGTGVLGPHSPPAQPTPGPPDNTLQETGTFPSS
Chain of UniProt Q9BQE3 (Q9BQE3 whole entry, looked up): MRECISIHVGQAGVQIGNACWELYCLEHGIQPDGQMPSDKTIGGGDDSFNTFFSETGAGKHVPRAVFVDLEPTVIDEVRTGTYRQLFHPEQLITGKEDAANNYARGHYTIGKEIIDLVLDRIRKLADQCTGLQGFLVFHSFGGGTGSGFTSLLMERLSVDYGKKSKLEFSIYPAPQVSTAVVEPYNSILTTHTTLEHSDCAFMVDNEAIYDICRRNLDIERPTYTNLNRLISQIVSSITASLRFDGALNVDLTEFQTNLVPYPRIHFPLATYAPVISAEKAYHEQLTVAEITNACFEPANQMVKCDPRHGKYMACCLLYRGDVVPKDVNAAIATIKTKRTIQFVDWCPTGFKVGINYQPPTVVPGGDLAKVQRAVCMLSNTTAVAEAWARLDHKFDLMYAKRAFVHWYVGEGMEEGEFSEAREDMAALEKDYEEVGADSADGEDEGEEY
Chain of UniProt Q96DX7 (Q96DX7 whole entry, looked up): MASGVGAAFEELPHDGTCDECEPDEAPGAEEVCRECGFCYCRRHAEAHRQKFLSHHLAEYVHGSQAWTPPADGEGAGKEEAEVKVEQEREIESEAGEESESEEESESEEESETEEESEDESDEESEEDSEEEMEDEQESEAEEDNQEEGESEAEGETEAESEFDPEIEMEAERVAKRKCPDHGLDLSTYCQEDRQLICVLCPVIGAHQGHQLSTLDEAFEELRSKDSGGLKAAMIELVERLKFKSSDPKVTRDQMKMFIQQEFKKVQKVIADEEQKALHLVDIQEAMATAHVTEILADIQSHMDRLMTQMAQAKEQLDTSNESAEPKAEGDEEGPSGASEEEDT

Target | log2 fold change (vemurafenib) | log2 fold change [1] | log2 fold change (barasertib) | log2 fold change [2] | log2 fold change (volasertib) | log2 fold change [3] | log2 fold change [4] | log2 fold change [5] | log2 fold change (saracatinib) | log2 fold change (sotrastaurin)
TRA2A (UniProt Q13595) | -0.197 | -0.033 | -0.194 | -0.037 | -0.052 | 0.073 | -0.023 | 0.07 | 0.074 | 0
TUBB3 (UniProt Q13509) | -0.004 | 0.018 | -0.042 | -0.019 | -0.046 | 0.027 | -0.002 | 0.012 | 0.015 | 0.027
TPM4 (UniProt P67936) | -0.025 | 0.009 | 0.047 | 0.125 | 0.055 | 0.018 | 0.037 | -0.007 | 0.002 | 0.013
TUBB1 (UniProt Q9H4B7) | -0.039 | 0.011 | 0.002 | -0.025 | -0.087 | 0.034 | 0.15 | -0.025 | -0.002 | -0.045
TRMT10A (UniProt Q8TBZ6) | 0.005 | -0.025 | -0.08 | 0.118 | -0.014 | -0.005 | -0.027 | 0.029 | -0.014 | 0.006
TBL2 (UniProt Q9Y4P3) | -0.016 | -0.013 | -0.015 | -0.029 | -0.034 | -0.045 | -0.029 | 0.022 | 0.027 | 0.001
UBE2H (UniProt P62256) | -0.032 | -0.013 | -0.006 | 0.011 | 0.004 | -0.055 | 0.166 | -0.227 (active) | -0.056 | -0.02
TGOLN2 isoform 7 (UniProt O43493) | 0.02 | 0.023 | -0.023 | 0.05 | 0.035 | -0.094 | -0.012 | 0.036 | -0.033 | 0.06
UBE2D1 (UniProt P51668) | -0.013 | 0.022 | 0.014 | 0.012 | -0.046 | 0.089 | 0.007 | -0.025 | 0.043 | -0.021
TRMT2A (UniProt Q8IZ69) | -0.028 | 0.004 | 0.016 | -0.019 | -0.045 | 0.005 | -0.016 | 0.009 | -0.007 | 0.002
TYW3 (UniProt Q6IPR3) | 0.024 | 0.017 | 0.017 | 0.038 | -0.002 | -0.02 | -0.218 | 0.031 | -0.031 | -0.003
TPD52L2 isoform 7 (UniProt O43399) | -0.02 | -0.033 | 0.045 | 0.048 | 0.017 | 0.011 | -0.14 | 0.207 | 0.003 | 0.034
TPM3 isoform 2 (UniProt P06753) | -0.052 | -0.024 | -0.016 | -0.07 | 0.007 | 0.026 | 0.196 | -0.179 | -0.009 | 0.025
TRIM44 (UniProt Q96DX7) | -0.085 | 0.095 | 0.066 | -0.075 | -0.014 | 0.003 | 0.146 | -0.031 | 0.023 | 0.044
TUBA1C (UniProt Q9BQE3) | 0.036 | 0.026 | 0.013 | 0.009 | -0.059 | -0.029 | -0.082 | 0.022 | 0.054 | 0.044
TUBGCP3 (UniProt Q96CW5) | -0.013 | 0.026 | -0.078 | 0.001 | -0.039 | 0.028 | -0.016 | 0.015 | 0.002 | 0.01

Target | log2 fold change (vemurafenib) | log2 fold change [1] | log2 fold change (barasertib) | log2 fold change [2] | log2 fold change (volasertib) | log2 fold change [3] | log2 fold change [4] | log2 fold change [5] | log2 fold change (saracatinib) | log2 fold change (sotrastaurin)
TRIM33 (UniProt H0Y612) | 0.012 | 0.007 | 0.087 | 0.018 | 0.012 | 0.093 | -0.017 | 0.051 | -0.078 | 0.006
TOPBP1 (UniProt Q92547) | 0.024 | -0.08 | 0.018 | 0.012 | -0.079 | -0.029 | 0.305 (active) | -0.071 | -0.003 | 0.02
TERF2IP (UniProt Q9NYB0) | -0.009 | -0.003 | -0.006 | 0.075 | 0.022 | -0.015 | 0.269 (active) | -0.152 | -0.003 | 0.008
TEX30 (UniProt Q5JUR7) | 0.008 | 0.033 | 0.109 | -0.077 | -0.051 | 0.005 | -0.301 | 0.088 | -0.011 | -0.023
UBE2L6 (UniProt O14933) | 0.031 | -0.035 | 0.229 | 0.041 | 0.008 | 0.022 | 0.037 | -0.115 | -0.034 | -0.03
TP53RK (UniProt Q96S44) | -0.018 | 0.047 | 0 | -0.058 | -0.002 | 0.013 | 0.025 | -0.039 | -0.049 | -0.023
TRADD (UniProt Q15628) | -0.611 (active) | 0.052 | -0.002 | 0.07 | -0.023 | 0.065 | 0.014 | 0.001 | 0.011 | -0.023
TNPO3 (UniProt Q9Y5L0) | 0.024 | 0.003 | 0.019 | 0.009 | -0.008 | 0.008 | 0.005 | 0.023 | -0.001 | -0.004
TSPAN13 (UniProt O95857) | -0.032 | -0.03 | -0.033 | 0.177 | 0.032 | 0.046 | 0.114 | 0.059 | 0.134 | -0.154
TPM1 (UniProt H7BYY1) | -0.001 | -0.024 | -0.031 | 0.052 | 0.043 | -0.003 | 0.092 | -0.205 (active) | 0.009 | 0.015
UBR4 (UniProt Q5T4S7) | -0.003 | 0.016 | 0.02 | -0.037 | -0.03 | 0.019 | -0.034 | -0.031 | 0.01 | 0.007
TTI2 (UniProt Q6NXR4) | -0.009 | 0 | 0.005 | -0.022 | -0.048 | -0.004 | 0 | 0.035 | 0.037 | 0.031
TTC38 (UniProt Q5R3I4) | 0.035 | 0.03 | 0.102 | 0.004 | -0.001 | -0.047 | 0.189 | -0.181 | -0.026 | -0.027
TPM4 isoform 2 (UniProt P67936) | 0.031 | -0.016 | 0.021 | 0.052 | 0.005 | 0.048 | 0.525 (active) | -0.231 | -0.001 | -0.03
TRAPPC6A isoform 2 (UniProt O75865) | -0.144 | 0.027 | -0.001 | -0.288 (active) | -0.035 | -0.072 | -0.228 | -0.096 | 0.001 | -0.042
